Inconclusive results are not listed. The source made the active and inactive calls. The call rests on the fitted dose curve; in most records, active means well fitted cell-killing curve with a large enough effect; inconclusive means small, poorly fitted or top-dose-only effect, or effect the other way; inactive means flat fitted curve, though single readings scatter. Peptide text beside a SMILES is read from it.
assay: MultiTox-Fluor Cytotoxicity Assay - LYMP1-001 - Dead Cells (AID 946); details: LYMP1-001 lymphoblastoid cells, dead-cell protease fluorescence; series mostly up to 92.2 µM; cytotoxicity (dead cells): at the top concentration;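 on cytotoxicity (dead cells): 0% = DMSO and 100% = tetraoctylammonium bromide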
Text: NIH Chemical Genomics Center [NCGC]
NIH Molecular Libraries Screening Centers Network [MLSCN]
National Institutes of Environmental Health Sciences [NIEHS]
National Toxicology Program [NTP]
We have developed a 1536-well cell-based assay for quantitative high throughput screening (qHTS) against a number of cell lines to determine in vitro cytotoxicity of small molecules. This particular assay uses a human lymphoblastoid cell line (LYMP1-001) purchased from Coriell Institute for Medical Research.
NCGC Assay Protocol Summary:
The MultiTox-Fluor Cytotoxicity Assay (Promega) is a homogeneous method to simultaneously measure the relative number of live and dead cells in culture by detecting changes in cell membrane integrity. There are two fluorogenic peptide substrates in the assay reagent. Viable cells are determined when the cell-permeant substrate (GF-AFC) enters the cell and is cleaved by protease from live cells resulting in liberated fluorophore. This live-cell protease activity restricted to viable cells is proportional to cell number. The dead cells are determined by using fluorogenic cell-impermeant peptide substrate (bis-AAF-R110) which cleaved by dead cell proteases leaking from damaged cell membrane.
Using the MultiTox-Fluor Cytotoxicity Assay, the relative number of dead cells was measured in the lymphoblastoid cell line with complete culture medium following compound treatment for 16 hours. The assay was performed in opaque black Kalypsys 1536-well plates. In the screen, tetraoctylammonium bromide was used as positive control. Library compounds were measured for their ability to cause acute toxicity in the cell line, as reflected by an increase in dead cell protease activity, in a concentration-dependent manner. Data were normalized to the controls for basal activity (DMSO only) and 100% stimulation (15 uM tetraoctylammonium bromide). AC50 values were determined from concentration-response data modeled with the standard Hill equation.
qHTS protocol for MultiTox-Fluor Cytotoxicity assay
[Step] [Parameter] [Value] [Description]
1. Reagent; 5 uL; 2500 lymphoblastoid cells/well
2. Time; 5 hr; 37 C incubation
4. Controls; 23 nL; Tetraoctylammonium bromide 6.4pM to 92 uM
5. Time; 16 hr; 37 C incubation
6. Reagent; 5 uL; MuliTox-Fluor Assay reagent
7. Time; 60 min; Room Temperature
8. Detection; dead-cell fluorescence (Ex/Em=485/520); EnVision plate reader
Keywords: cytotoxicity, lymphoblastoid cell line, fluorescence, NTPHTS, NTPHTS_NCGC, NIEHS, EPA, DSSTox, MLSMR, MLSCN, NIH Roadmap, qHTS, NCGC
Potency means the concentration at half of the fitted maximal effect.

Structure (SMILES)	cytotoxicity (dead cells)	Potency
COC(=O)[C@H](Cc1ccccc1)NC(=O)[C@@H](N)CC(=O)O (H-Asp-Phe-OMe)	-16.3% (inactive)	
NS(=O)(=O)c1cc(C(=O)O)c(NCc2ccco2)cc1Cl	-8.11% (inactive)	
CC(=O)Nc1ccc(O)cc1	0.673% (inactive)	
Cc1cc(O)c2c(c1)C(=O)c1cc(O)cc(O)c1C2=O	-16.6% (inactive)	
CCCc1cc(=O)[nH]c(=S)[nH]1	-4.31% (inactive)	
CCCCC(CC)COC(=O)C(C#N)=C(c1ccccc1)c1ccccc1 (stereo not drawn)	21.8% (inactive)	
Nc1ccc(S(N)(=O)=O)cc1	-11.3% (inactive)	
CCc1nc(N)nc(N)c1-c1ccc(Cl)cc1	12.1% (inactive)	
Cc1ccc(C)c(OCCCC(C)(C)C(=O)O)c1	-3.91% (inactive)	
COc1c2occc2cc2ccc(=O)oc12	5.78% (inactive)	
c1ccc2[nH]c(-c3cscn3)nc2c1	-11.1% (inactive)	
CS(=O)(=O)OCCCCOS(C)(=O)=O		inactive
CN(C)c1ccc2nc3ccc(=[N+](C)C)cc-3sc2c1		10 µM (active)
